Experimental data published in PubChem BioAssay (NCI).
The panel holds about 83,000 compounds, 20% with a hit somewhere; the sample as a whole holds those more often.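 How to read the values: 0–100, growth inhibition (40 = 60% inhibited); 0, no net growth; -100 to 0, cell death (-40 = 40% of starting cells died; -100 = all dead).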 Activity calls are given as the source filed them.

system: MOLT-4 leukemia; assay: NCI-60 one-dose screen, 48 h (100 = growth as untreated, 0 = no growth, -100 = all killed); conditions: 10 µM unless noted
Method: Growth inhibition of the MOLT-4 human tumor cell line is measured as a screen for anti-cancer activity. Cells are grown in 96 well plates and exposed to the test compound for 48 hours. Compounds are tested at a single concentration, which is 10^-5 M for most compounds. The reported endpoint is percent growth (GI% or GIPRCNT), where numbers from 0 - 100% represent growth inhibition, and numbers from -100% - 0 represent cell death. For example, a value of 40 represents 60% growth inhibition. A value of 0 means no net growth occurred over the course of the experiment. A value of -40 indicates 40% of cells at the beginning of the experiment died by the end of the experiment. A value of -100 means all cells are dead at the end of the experiment.
NCI-60 Human Tumor Cell Lines Screen was performed using the standard one-dose NCI protocol, which is described in more detail at https://dtp.cancer.gov/discovery_development/nci-60/default.htm.
Compounds with GIPRCNT values below 10 were considered active. Activity score was based on GIPRCNT using the following formula: […]
Score is 0 for GIPRCNT values of 100 or above, 50 for GIPRCNT values of 0, and 100 for GIPRCNT values of -100.

SMILES | growth
Cc1cc(O)cc2c1[C@H]1CC[C@]3(C)[C@@H](O)CC[C@H]3[C@@H]1C=C2 | 79% (inactive)
CCC(C)Oc1cc(/C=N/NC(=O)c2cnn3c2NC(c2ccccc2)C3)ccc1OC (stereo not given) | 24.9% (inactive)
COc1cc(/C=N/NC(=O)c2cnn3c2NC(c2ccccc2)C3)ccc1OC1CCCC1 (stereo not given) | 41.6% (inactive)
O=S(=O)(OCCO)c1ccccc1 | 108% (inactive)
O=C1CCC(N2C(=O)c3cccc(NCCOCCOCCNC(=O)c4cc5c(o4)C(=O)c4ccccc4C5=O)c3C2=O)C(=O)N1 (stereo not given) | 6.06% (active)
O=C(Nc1ccc(Cl)c(Cl)c1)OCn1ncc2ccc([N+](=O)[O-])cc21 | 70.6% (inactive)
Nc1nc(-c2ccnc(Cl)c2)nn1-c1nc2ccccc2s1 | 119% (inactive)
Cc1ccc(-c2nnc(COc3ccc(-c4nnc(N)s4)cc3)o2)cc1 | 77.6% (inactive)
COc1cc(-c2ccc3cc(OC)c(OC)c(OC)c3c2)cc(OC)c1OC | 83.9% (inactive)
COc1cc(CNCCCN2C(=O)c3ccc4c5c(ccc(c35)C2=O)C(=O)N(CCCNCc2cc(OC)c(OC)c(OC)c2)C4=O)cc(OC)c1OC | -12.6% (active)
COc1cc(NC(=O)COc2ccccc2)c(C(N)=O)cc1OC | 26.9% (inactive)
N#Cc1c(O)c2c(c(O)c1C#N)C(=O)c1ccccc1C2=O | 8.65% (active)
CCCCCCCCCCCCCCCC[N+]1(C)CCOCC1 | -57.8% (active)
CC1CCCCN1S(=O)(=O)c1ccc(CN=C=S)cc1 (stereo not given) | 31.1% (inactive)
Cn1c(=O)c(S(=O)(=O)c2ccccc2)cc2ccc3c(cnn3-c3ccc(Cl)cc3)c21 | 94.8% (inactive)
CN1CCC(OC2c3ccccc3CCc3ccccc32)CC1 | 99.5% (inactive)
CCOC(=O)c1cc2c(n(C)c1=O)-c1cnn(-c3ccc(OC)cc3)c1CC2 | 94.2% (inactive)
CCCCCCCCCCCCCCNc1nc(CO)ncc1-c1ccc(C(F)(F)F)cc1 | 99.6% (inactive)
CCCCC(=O)N/N=C/c1cc(I)cc(I)c1O | 28.2% (inactive)
COc1ccc(NC(=O)COc2ccccc2)c(C(N)=O)c1 | 20.1% (inactive)

SMILES | growth
O=C(COc1ccc(/C=C2\CSc3ccccc3C2=O)cc1)c1ccc(Cl)cc1 | 82.1% (inactive)
CCOC(=O)c1c(Cl)c2c(n1Cc1ccc(OC)cc1)-c1oncc1CCC2 | 72.1% (inactive)
OC[C@@H](O)[C@@H](O)CO | 94.8% (inactive)
O=C1NC(=O)C2(CCCC2C(=O)O)N1 (stereo not given) | 101% (inactive)
COc1ccc(/C=N/OCC(O)CN2CCC(O)CC2)cc1OC1CCCC1 (stereo not given) | 106% (inactive)
Cc1cc(Cl)c2c(Cl)ccc(Cl)c2n1 | 95.6% (inactive)
COc1ccccc1/C=C/C(=O)/C=C/c1ccccc1O | -26.3% (active)
Cc1nc2cc(Nc3nc(Nc4ccc(F)cc4)nc(N4CCCC4)n3)ccc2n1Cc1ccccc1 | -30.7% (active)
CC(C)N1CCN(c2ccc(OC[C@H]3CO[C@](Cn4cncn4)(c4ccc(Cl)cc4Cl)O3)cc2)CC1 | 86.2% (inactive)
O=c1oc2ccccc2cc1-c1csc(N/N=C/c2cc3ccccc3nc2Cl)n1 | 132% (inactive)
Cc1cc(=O)oc2c1ccc1oc(C(=O)c3ccccc3)c(C)c12 | 76.8% (inactive)
Cc1nc2cc(Nc3nc(N4CCOCC4)nc(N4CCN(C)CC4)n3)ccc2n1Cc1ccccc1 | 91.8% (inactive)
O=C1NC(=O)C(CSc2ccccc2)(c2ccccc2)N1 (stereo not given) | 97.8% (inactive)
Cc1nc2cc(Nc3nc(Nc4ccc(F)cc4)nc(N4CCN(C)CC4)n3)ccc2n1Cc1ccccc1 | 1.11% (active)
C=C[C@H]1C[C@@H]2C[C@@H]3[C@H]4C/C=C\C(=O)NCCCC5NC(=O)C(=C(O)/C=C/[C@@H]4CC(=O)[C@H]3[C@@H]2[C@H]1C)C5=O (stereo not given in full) | -68.9% (active)
COc1cc(/C=C/C(=O)C(=Cc2ccc(F)c(F)c2)C(=O)/C=C/c2ccc(O)c(OC)c2)ccc1O | 12.2% (inactive)
COc1ccc(Nc2[nH]n(C3=Nc4ccccc4Sc4ccccc43)c(=O)c2C#N)cc1 | 46.5% (inactive)
Fc1c[c-]c(-c2ccccn2)c(F)c1.Fc1c[c-]c(-c2ccccn2)c(F)c1.[Cl][Pt+].[Cl][Pt+].c1ccc([PH+](C[PH+](c2ccccc2)c2ccccc2)c2ccccc2)cc1 | 23.4% (inactive)
O=c1[nH]c(=S)[nH]c(=O)n1Cc1cccc2ccccc12 | 99.7% (inactive)
O=S(=O)(/N=C1C=C/C(=N\S(=O)(=O)c2ccccc2)c2ccccc2\1)c1ccccc1 | 87.1% (inactive)
